Results published in the supplement of paper PMC9262897, “Low-cost anti-mycobacterial drug discovery using engineered E. coli” (Nature Communications, 2022).
Counter-ions that a name gives are not always drawn. ± gives the standard deviation of the averaged measurements.

test system: E. coli TESEC Mtb Alr; experiment: growth (OD600 after 10 h); higher = more growth (less inhibition); details: arabinose 10000000 nM; compound 0.1 mM; raw OD600 reference: median of DMSO wells 0.146, cell-free background 0.041
Description: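 TESEC Mtb Alr E. coli, or the Alr+ wild-type control, in 384-well plates with Prestwick library compounds at 0.1 mM and 1% DMSO, across arabinose induction levels of 1E3 to 1E7 nM. Growth is read as OD600 after 10 h at 37 °C in triplicate biological replicates.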

SMILES | growth
CC(C(O)c1ccc(O)cc1)N1CCC(Cc2ccccc2)CC1 (stereo not drawn) [Ifenprodil tartrate] | 0.172 ± 0.0094
O=C(c1ccc(F)cc1)C1CCN(CCn2c(=O)[nH]c3ccccc3c2=O)CC1 [Ketanserin tartrate hydrate] | 0.17 ± 0.0079
COc1cc2nc(N(C)CCCNC(=O)C3CCCO3)nc(N)c2cc1OC (stereo not drawn) [Alfuzosin hydrochloride] | 0.155 ± 0.011
CN(C)C(=O)C(CCN1CCC(O)(c2ccc(Cl)cc2)CC1)(c1ccccc1)c1ccccc1 [Loperamide hydrochloride] | 0.04237 ± 0.00015
CNCCC=C1c2ccccc2C=Cc2ccccc21 [Norcyclobenzaprine] | 0.111 ± 0.0032
O=S(=O)(O)c1cc(O)ccc1O [Ethamsylate] | 0.13 ± 0.0042
N[C@@H]1CONC1=O [D-cycloserine] | 0.132 ± 0.0031
Clc1ccc(CO/N=C(\Cn2ccnc2)c2ccc(Cl)cc2Cl)c(Cl)c1 [Oxiconazole Nitrate] | 0.0621 ± 0.0089
COc1cc(NS(=O)(=O)c2ccc(N)cc2)ncn1 [Sulfamonomethoxine] | 0.1384 ± 0.0013
C[C@@H]1NC(=O)NC1=O [Methylhydantoin-5-(L)] | 0.1457 ± 0.0013
Cn1c(=O)c2c(ncn2CC(=O)O)n(C)c1=O [Acefylline] | 0.138 ± 0.0046
CCC(=O)O[C@]1(C(=O)SCF)[C@H](C)C[C@H]2[C@@H]3C[C@H](F)C4=CC(=O)C=C[C@]4(C)[C@@]3(F)[C@@H](O)C[C@@]21C [Fluticasone propionate] | 0.149 ± 0.0044
Cn1c(=O)c2c(ncn2CCO)n(C)c1=O [Etofylline] | 0.145 ± 0.0023
CCOC(=O)[C@H](CCc1ccccc1)N[C@@H](C)C(=O)N1CCC[C@H]1C(=O)O [Enalapril maleate] | 0.161 ± 0.009
CCC[C@@H]1C[C@@H](C(=O)N[C@@H]([C@H]2O[C@H](SC)[C@H](O)[C@@H](O)[C@H]2O)[C@@H](C)O)N(C)C1 [Lincomycin hydrochloride] | 0.0731 ± 0.00091
CC(C)(C)NC[C@H](O)COc1nsnc1N1CCOCC1 [Timolol maleate salt] | 0.151 ± 0.006
CC(C)NCC(O)COc1ccc(COCCOC(C)C)cc1 (stereo not drawn) [Bisoprolol fumarate] | 0.14 ± 0.0055
c1ccc2c(CC3=NCCN3)cccc2c1 [Naphazoline hydrochloride] | 0.147 ± 0.0052
CC(=O)OCC(=O)[C@@]1(O)CC[C@H]2[C@@H]3CCC4=CC(=O)CC[C@]4(C)[C@@]3(F)[C@@H](O)C[C@@]21C [Fludrocortisone acetate] | 0.128 ± 0.0027
O=P(O)(O)C(O)(Cn1ccnc1)P(=O)(O)O [Zoledronic acid hydrate] | 0.134 ± 0.0016
Cc1c(N(C)C)c(=O)n(-c2ccccc2)n1C [Amidopyrine] | 0.138 ± 0.0025
C=C1/C(=C\C=C2/CCC[C@]3(C)[C@@H]([C@H](C)/C=C/[C@@H](O)C4CC4)CC[C@@H]23)C[C@@H](O)C[C@@H]1O [Calcipotriene] | 0.056 ± 0.0013
NS(=O)(=O)c1cc2c(cc1Cl)N=CNS2(=O)=O [Chlorothiazide] | 0.1414 ± 0.00081
CN(C)CCc1c[nH]c2ccc(Cn3cncn3)cc12 [Rizatriptan benzoate] | 0.141 ± 0.006
Nc1ncn(C2OC(CO)C(O)C2O)c(=O)n1 (stereo not drawn) [Azacytidine-5] | 0.0822 ± 0.0002
CC(=O)N[C@@H](CC(=O)N[C@@H](CCC(=O)O)C(=O)O)C(=O)O [Spaglumic acid] | 0.143 ± 0.0028
Cc1c(NC(=O)c2cccnc2)c(=O)n(-c2ccccc2)n1C [Nifenazone] | 0.1554 ± 0.001
Cc1ccnc2c1NC(=O)c1cccnc1N2C1CC1 [Nevirapine] | 0.14 ± 0.0044
CC(C)NCC(O)COc1ccc(CCOCC2CC2)cc1 (stereo not drawn) [Betaxolol hydrochloride] | 0.161 ± 0.0056

test system: E. coli TESEC Mtb Asd; experiment: as above; details: arabinose induction (level): High; compound 0.1 mM; raw OD600 reference: median of DMSO wells 0.331, cell-free background 0.041
Description: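 TESEC E. coli strains in which the native enzyme is deleted and replaced by arabinose-inducible Mtb Asd, DapB, CysH or TrpD, each grown in its selective medium. Strains were screened against the Prestwick library at 0.1 mM and 1% DMSO in 384-well format at low and high arabinose induction. Growth is read as OD600 after 10 h in triplicate.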

SMILES | growth
CCCCN(CCCC)CCC(O)c1cc2c(Cl)cc(Cl)cc2c2cc(C(F)(F)F)ccc12 (stereo not drawn) [Halofantrine hydrochloride] | 0.282 ± 0.059
CO[C@@H]1[C@@H](O[C@@H]2O[C@H](C)[C@@H](O[C@H]3C[C@@](C)(O)[C@@H](OC(=O)CC(C)C)[C@H](C)O3)[C@H](N(C)C)[C@H]2O)[C@@H](CC=O)C[C@@H](C)[C@@H](O)/C=C/C=C/C[C@@H](C)OC(=O)C[C@H]1OC(C)=O [Josamycin] | 0.0609 ± 0.0067
Cc1ccccc1C(OCCN(C)C)c1ccccc1 (stereo not drawn) [Orphenadrine hydrochloride] | 0.18 ± 0.015
O=C(NCC1CCCCN1)c1cc(OCC(F)(F)F)ccc1OCC(F)(F)F (stereo not drawn) [Flecainide acetate] | 0.263 ± 0.026
C[C@]12CC[C@@H]3c4ccc(O)cc4C[C@@H](CCCCCCCCC[S+]([O-])CCCC(F)(F)C(F)(F)F)[C@H]3[C@@H]1CC[C@@H]2O (stereo partly drawn) [Fulvestrant] | 0.379 ± 0.022
CN1CCN(CC(=O)N2c3ccccc3C(=O)Nc3cccnc32)CC1 [Pirenzepine dihydrochloride] | 0.28 ± 0.051
CCCCC(=O)N(Cc1ccc(-c2ccccc2-c2nnn[nH]2)cc1)[C@H](C(=O)O)C(C)C [Valsartan] | 0.291 ± 0.042
CCOc1ccccc1OCC1CNCCO1 (stereo not drawn) [Viloxazine hydrochloride] | 0.251 ± 0.022
Cc1nc2n(c(=O)c1CCN1CCC(c3noc4cc(F)ccc34)CC1)CCCC2 [Risperidone] | 0.183 ± 0.032
C=C1C(=O)O[C@H]2[C@H]1CC/C(C)=C/CC[C@@]1(C)O[C@@H]21 [Parthenolide] | 0.155 ± 0.0046
CC(C(O)c1ccc(O)cc1)N1CCC(Cc2ccccc2)CC1 (stereo not drawn) [Ifenprodil tartrate] | 0.313 ± 0.065
O=C(c1ccc(F)cc1)C1CCN(CCn2c(=O)[nH]c3ccccc3c2=O)CC1 [Ketanserin tartrate hydrate] | 0.243 ± 0.075
COc1cc2nc(N(C)CCCNC(=O)C3CCCO3)nc(N)c2cc1OC (stereo not drawn) [Alfuzosin hydrochloride] | 0.24 ± 0.029
CN(C)C(=O)C(CCN1CCC(O)(c2ccc(Cl)cc2)CC1)(c1ccccc1)c1ccccc1 [Loperamide hydrochloride] | 0.0486 ± 0.00055
CNCCC=C1c2ccccc2C=Cc2ccccc21 [Norcyclobenzaprine] | 0.204 ± 0.045
O=S(=O)(O)c1cc(O)ccc1O [Ethamsylate] | 0.211 ± 0.034
N[C@@H]1CONC1=O [D-cycloserine] | 0.252 ± 0.066
Clc1ccc(CO/N=C(\Cn2ccnc2)c2ccc(Cl)cc2Cl)c(Cl)c1 [Oxiconazole Nitrate] | 0.0621 ± 0.001
COc1cc(NS(=O)(=O)c2ccc(N)cc2)ncn1 [Sulfamonomethoxine] | 0.345 ± 0.061
C[C@@H]1NC(=O)NC1=O [Methylhydantoin-5-(L)] | 0.427 ± 0.024

SMILES | growth
Cn1c(=O)c2c(ncn2CC(=O)O)n(C)c1=O [Acefylline] | 0.297 ± 0.04
CCC(=O)O[C@]1(C(=O)SCF)[C@H](C)C[C@H]2[C@@H]3C[C@H](F)C4=CC(=O)C=C[C@]4(C)[C@@]3(F)[C@@H](O)C[C@@]21C [Fluticasone propionate] | 0.258 ± 0.058
Cn1c(=O)c2c(ncn2CCO)n(C)c1=O [Etofylline] | 0.396 ± 0.053
CCOC(=O)[C@H](CCc1ccccc1)N[C@@H](C)C(=O)N1CCC[C@H]1C(=O)O [Enalapril maleate] | 0.322 ± 0.039
CCC[C@@H]1C[C@@H](C(=O)N[C@@H]([C@H]2O[C@H](SC)[C@H](O)[C@@H](O)[C@H]2O)[C@@H](C)O)N(C)C1 [Lincomycin hydrochloride] | 0.151 ± 0.017
CC(C)(C)NC[C@H](O)COc1nsnc1N1CCOCC1 [Timolol maleate salt] | 0.451 ± 0.021
CC(C)NCC(O)COc1ccc(COCCOC(C)C)cc1 (stereo not drawn) [Bisoprolol fumarate] | 0.391 ± 0.017
c1ccc2c(CC3=NCCN3)cccc2c1 [Naphazoline hydrochloride] | 0.238 ± 0.042
CC(=O)OCC(=O)[C@@]1(O)CC[C@H]2[C@@H]3CCC4=CC(=O)CC[C@]4(C)[C@@]3(F)[C@@H](O)C[C@@]21C [Fludrocortisone acetate] | 0.249 ± 0.066
O=P(O)(O)C(O)(Cn1ccnc1)P(=O)(O)O [Zoledronic acid hydrate] | 0.257 ± 0.083
Cc1c(N(C)C)c(=O)n(-c2ccccc2)n1C [Amidopyrine] | 0.373 ± 0.017
C=C1/C(=C\C=C2/CCC[C@]3(C)[C@@H]([C@H](C)/C=C/[C@@H](O)C4CC4)CC[C@@H]23)C[C@@H](O)C[C@@H]1O [Calcipotriene] | 0.0646 ± 0.0023
NS(=O)(=O)c1cc2c(cc1Cl)N=CNS2(=O)=O [Chlorothiazide] | 0.433 ± 0.014
CN(C)CCc1c[nH]c2ccc(Cn3cncn3)cc12 [Rizatriptan benzoate] | 0.337 ± 0.057
Nc1ncn(C2OC(CO)C(O)C2O)c(=O)n1 (stereo not drawn) [Azacytidine-5] | 0.125 ± 0.0088
CC(=O)N[C@@H](CC(=O)N[C@@H](CCC(=O)O)C(=O)O)C(=O)O [Spaglumic acid] | 0.227 ± 0.021
Cc1c(NC(=O)c2cccnc2)c(=O)n(-c2ccccc2)n1C [Nifenazone] | 0.309 ± 0.066
Cc1ccnc2c1NC(=O)c1cccnc1N2C1CC1 [Nevirapine] | 0.399 ± 0.051
CC(C)NCC(O)COc1ccc(CCOCC2CC2)cc1 (stereo not drawn) [Betaxolol hydrochloride] | 0.264 ± 0.049
